± gives the standard deviation. Some results are limits rather than exact numbers.
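Further: 1 nM active piRISC with 0.1 nM target library at 33 °C single turnover.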

This assay concerns MILI (PIWIL2) piRISC loaded with piRNA #1 (26 nt). Nature of the assay: pre-steady-state target cleavage rate (min^-1); guide: piRNA #1 5'p-UGAGGUAGUAGGUUGUAUAGUAUCCA; MIWI and MILI are mouse PIWI proteins and EfPiwi is from a freshwater sponge; tags in brackets are library labels; higher = faster piRNA-guided slicing of the target. Particulars: auxiliary factor: 500 nM mouse GTSF1. In short, it runs like this: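 In HEPES–potassium acetate buffer at 33 °C, […] transcribed, DNA-blocked target RNA library was mixed with 1 nM active affinity-purified piRISC carrying one synthetic guide, with or without 500 nM GTSF1 partner protein, for 0–8 or 0–960 min. Uncleaved targets were sequenced and normalised to depth and to weakly complementary targets; three trials were pooled and k3 was capped at 0.0001 min^-1. The pre-steady-state cleavage rate followed from a burst-and-steady-state fit.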
On to GGAGACCAUACUAUUCAACCUAGUACCUCA, for which the “pre-steady-state target cleavage rate” value stood at 0.0559 ± 0.011.
Consider GGAGACCUAUCUAUUCAACCUACUACCUGA, for which the “pre-steady-state target cleavage rate” value amounted to 0.0654 ± 0.014.
In the case of GGAGACCUAUCUAUACAACGUACUAGCUCA, the “pre-steady-state target cleavage rate” value stood at 0.00553 ± 0.0029.
The same measure for GGAGACCUUAUAUACAACCUACUACCUCA: 0.0314 ± 0.0072; for GGAGUGGAUACUUUACAACCUACUAGCUCA: 0.0406 ± 0.0075; for GGAGAGGAUAGUAUUCAACCUACUACCUCA: 0.0731 ± 0.011.
For GGAGACGAUACUAAACAACCUACUACGUCA, the “pre-steady-state target cleavage rate” value worked out at 0.0907 ± 0.012.
The same measure for GGAGACCAUACUAUACAACCUACUACCUCCA: 0.137 ± 0.018.
For GGAGACCUAACUAUACAACCUAGAACCUCA, the “pre-steady-state target cleavage rate” value stood at 0.00531 ± 0.005.
With GGAGACGAUUGUAUACAACCUACUACCUCA, the “pre-steady-state target cleavage rate” value turned out to be 0.0734 ± 0.0068.
For GGAGACCUAUGUAUCAACCUACUACCUCA, the “pre-steady-state target cleavage rate” value worked out at 0.00951 ± 0.0023.
As to GGAGACCUAUGAUUACAAGGUACUACCUCA, the “pre-steady-state target cleavage rate” value was determined as 0.0041 ± 0.0031.
Consider GGAGACCUAUCUAUACAACCUACUUCGUCA, for which the “pre-steady-state target cleavage rate” value was 0.0271 ± 0.0057.
Take GGAGAGGAUACAAUACAACCUACUACCUCA: the “pre-steady-state target cleavage rate” value came out at 0.172 ± 0.012.
Take GGAGACCUAUGAUUACAACCUACUAUCUCA: the “pre-steady-state target cleavage rate” value amounted to 0.00332 ± 0.0022.
On to GGAGAGGAUACUAUAGAACCUACUACCUGA, for which the “pre-steady-state target cleavage rate” value turned out to be 0.0217 ± 0.005.
Consider GGAGAGGAUACUUAACAACCUACUACCUCA, for which the “pre-steady-state target cleavage rate” value was 0.163 ± 0.013.
Take GGAGACCUUACUAUACAACCUACAAGCUCA: the “pre-steady-state target cleavage rate” value was found to be 0.103 ± 0.03.
The same measure for GGAGACCUUAGUAUACAACCUACUACCACA: 0.101 ± 0.013; for GGAGACCUAUGAUAACAUCCUACUUCCUCA: 0.00421 ± 0.0027.
Take GGAGACCUAUGAUAUGUUGCUACAACCUGA: the “pre-steady-state target cleavage rate” value was below 0.0001.
Consider GGAGACCUAACUAUACUACCUACUAGCUCA, for which the “pre-steady-state target cleavage rate” value was 0.0708 ± 0.021.
With GGAGACCUUACAAUACAACCUACAACCUCA, the “pre-steady-state target cleavage rate” value stood at 0.111 ± 0.011.
GGAGACCUAUGAAUACAACCUGCUACCUCA: the “pre-steady-state target cleavage rate” value was 0.00274 ± 0.0027.

The values are drawn from the supplement of paper PMC10338343.
